Laboratory results: PubChem BioAssay AID1962 (The Scripps Research Institute Molecular Screening Center, 2009)
In all, about 300,000 compounds went through this assay and about 2,500 (0.83%) were called active. The list comes from a sample in which actives are over-represented; it also holds similar structures and randomly drawn compounds. Values without a mark were called inactive.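 Rule for the calls: active = inhibition above the mean of all tested compounds plus 3 SD, set per screening campaign (cut at about 24% in these data); inactive = the rest.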

The molecules below were run on tRNA 2'-phosphotransferase TPT1 (Candida albicans SC5314) (assay: tRNA 2'-phosphotransferase blockers, C. albicans – biochemical, fluorescence polarization, primary screen (AID 1962;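 note: plate controls were DMSO alone for no effect and ferristatin control at 100 nM for full effect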)). Conditions: recombinant caTPT1, FP RNA substrate dephosphorylation; at 5 µM; hits give high values.

SMILES	inhibition
COc1ccc(NS(=O)(=O)c2ccc(C)c(C(=O)N(C)Cc3ccc(OC)cc3OC)c2)cc1	-1.13%
CN(C)S(=O)(=O)c1cccc(-c2nn(-c3ccccc3)cc2/C=C2\SC(=S)N(CC(=O)O)C2=O)c1	-1.23%
Cc1cc(/C=N/Nc2ccc([N+](=O)[O-])cn2)c(C)n1-c1cccc(C(=O)O)c1	43% (active)
CCCCCCSc1ccc([C@@H]2[C@@H]3C(=O)N(CC)C(=O)[C@@H]3[C@]3(C(=O)OC)CCCCN23)cc1OC	1.68%
COc1cc(/C=N\Nc2nc(-c3cccs3)c(NC(C)=O)s2)ccc1O	-0.53%
COc1ccccc1-c1sc2ccccc2c1-c1ccc(C(C)=O)cc1	-1.61%
Cc1ccc2nc(-c3ccncc3)cc(C(=O)Nc3ccncc3)c2c1	-2.29%
CCOC(=O)c1cc2c(=O)[nH]c(C(Cl)(Cl)Cl)nc2o1	1.15%
NC(=O)NCCCC(=O)O	-0.59%
CCOc1ccc(NC(=O)c2ccc(NC(=O)C3CCCO3)cc2)cc1 (centres undefined)	1.62%
Cc1ccc(C(=O)NCC(=O)OCC(=O)Nc2cccc(S(=O)(=O)N3CCCC3)c2)cc1C	-0.56%
CC(C)OCCCNc1nc2c(c(=O)n(Cc3ccccc3F)c(=O)n2C)n1C	2.3%
COCCNC(=O)/C(C#N)=C/c1nc(N(C)C)n(-c2ccc(F)cc2)c1Cl	1.88%
COc1ccc2c(c1)CCNC2Cc1ccc(OC)c(O)c1 (centres undefined)	-2.2%
Cc1ccccc1S(=O)(=O)N1[C@@H](c2cccc(Cl)c2)C(C(=O)O)=CC[C@H]1c1ccc(Cl)cc1	-1.82%
COCCCNC(=O)Cn1c(=O)n(Cc2ccccc2Cl)c(=O)c2cc(OC)c(OC)cc21	1.46%
OCC[C@H]1C[C@@H](O)[C@H](O)[C@]2(OCCCc3ccccc32)O1	-4.69%
CN(C)CCCn1c(N)c(C#N)c2nc(C#N)c(C#N)nc21	75.1% (active)
Cc1ccccc1OC/C(O)=C(\C#N)c1nc2ccccc2[nH]1	2.58%
O=C(NCc1ccccc1)C(=O)NCC1OCCN1S(=O)(=O)c1ccc(Br)cc1 (centres undefined)	-2.5%
CC(C)c1ccc(Nc2nnc(SCC(=O)c3nnc(-c4ccccc4)o3)s2)cc1	42% (active)
COc1cc(/C=N\Nc2ccc([N+](=O)[O-])cn2)ccc1OCC(=O)O	1.83%
Nc1ccc(C(=O)Nc2ccccc2N)cc1	-2.37%
CCOc1ccc(/C=C/C(=O)N(CC)CC(=O)NCc2cccs2)cc1OC	-3.86%

SMILES	inhibition
CCOC(=O)N1CCN(C(=O)CSc2nc(=O)n3cccc(C)c3n2)CC1	-1.52%
CN1/C(=C\C=C2\N=C(c3ccc(F)cc3)OC2=O)C(C)(C)c2ccccc21	110% (active)
Cc1ccc(S(=O)(=O)N2[C@@H](c3cccc(Cl)c3)C(C(=O)O)=CC[C@H]2c2ccc(Cl)c(Cl)c2)cc1	0.18%
CC(C)(C)OC(=O)NNc1c2ccccc2nc2ccccc12	-0.98%
COCCN(C(=O)c1ccccc1F)c1c(N)n(Cc2ccccc2)c(=O)[nH]c1=O	1.87%
CCOc1cc(NC(=O)c2ccccc2C(=O)O)c(OCC)cc1NC(=O)c1ccccc1F	2.36%
CCOC(=O)c1sc(=S)n2c1[nH]c(=O)c1ccc(C(=O)OC)cc12	-1.57%
CCCOc1ccc(Cc2c(O)nc(SC)[nH]c2=O)cc1C	1.03%
C/C(=C/C(=O)N1CCN(C)CC1)C(=O)O	3.89%
NC1=C([N+](=O)[O-])C(c2ccccc2)C2=C(CCCC2=O)O1 (centres undefined)	2.19%
CCC(c1nnnn1Cc1ccccc1)N(Cc1cc2cc(OC)ccc2[nH]c1=O)CC1CCCO1 (centres undefined)	-1.86%
COc1ccc(C(=O)CC(=O)c2ccc(C)cc2)c(O)c1	-1.28%
COc1ccccc1NC(=O)COC(=O)c1ccccc1SCC(=O)N1CCCC1	0.11%
Cc1ccc(CSCC2Nc3ccc(C(=O)N4CCN(c5ccc(F)cc5)CC4)cc3NC2=O)cc1 (centres undefined)	133% (active)
COc1ccc(C2=NOC3(CC(=O)N(c4ccc(Cl)cc4)C3=O)C2)c(OC)c1 (centres undefined)	-4.26%
COc1ccccc1CC(=O)NCCc1c[nH]c2ccccc12	-1.76%
Cc1ccc(Cc2nnc(SCC(=O)Nc3ccccc3C)[nH]c2=O)cc1	1.69%
Cc1c(CC(=O)NCCCCCC(=O)O)c(=O)oc2cc3occ(-c4ccccc4)c3cc12	-0.72%
CN(c1ccccc1)c1ccc(/C=c2\s/c(=C(/C#N)C(=O)C(C)(C)C)n(Cc3ccco3)c2=O)cc1	151% (active)
COc1ccc(/C=C2\SC(=S)N(CC(=O)NNC(=O)c3ccncc3)C2=O)cc1	-4.74%
COc1ccc(Br)cc1/C=N/n1c(C)nnc1C	-0.28%
CC(NC(=S)Nc1ccccc1)C(c1cccs1)N1CCOCC1 (centres undefined)	-0.68%
Cn1ccc(=NC=C(C#N)C#N)c2ccccc21	25.3% (active)
Cc1nc2ccccc2nc1N/N=C/c1ccc(O)cc1O	1.81%

SMILES	inhibition
Cc1cccc(COc2ccccc2/C=N/Nc2ccc([N+](=O)[O-])cc2)c1	92.1% (active)
Cc1ccc(CSCC(=O)N(C)CC(=O)Nc2cccc(F)c2)cc1	1.31%
CCCC(=O)Nc1ncnc2c1ncn2[C@@H]1O[C@@H]2OP(=O)(O)OC[C@H]2[C@H]1OC(=O)CCC	-4.36%
CSC1=N/C(=C\C=C\c2cccs2)C(=O)S1	35.6% (active)
O=C1NCC(=O)N(Cc2ccccc2)/C1=C/c1ccccc1	1.04%
C/C(=N\Nc1nc(N2CCOCC2)nc(N2CCOCC2)n1)c1ccc([N+](=O)[O-])cc1	0.13%
COc1cc(/C=C(\C#N)c2nc3c(s2)CC(C)CC3)ccc1O (centres undefined)	128% (active)
COc1ccc(N2CC(C)Cn3c2nc2c3c(=O)n(Cc3ccccc3F)c(=O)n2C)c(OC)c1 (centres undefined)	1.36%
COc1cc(/C=C2/C(=O)NN(c3cccc(Cl)c3)C2=O)cc(Br)c1O	130% (active)
Cc1ccc(C)c2[nH]c(=O)c(CCNC(=O)c3cccs3)cc12	-3.33%
Cc1ccc2cc(/C=N/NC(=O)[C@@H]3CCCN3)c(Cl)nc2c1	-2.39%
Cc1ccc(-n2c(C)cc(/C=N/Nc3ccc([N+](=O)[O-])cn3)c2C)c(C)c1	66.7% (active)
COc1cccc(CNC(=O)C2CCCN(S(=O)(=O)N3CC(C)CC(C)C3)C2)c1 (centres undefined)	-2.25%
Cc1nc2ccccc2nc(=O)c1NNc1ccc([N+](=O)[O-])cc1	33% (active)
Cc1ccc(-n2c(O)c(C=Nc3ccc(S(=O)(=O)Nc4ncccn4)cc3)c3ccccc3c2=O)cc1C	1.02%
Nn1c(SCC(=O)Nc2nccs2)nncc1=O	0.93%
O=C(CN1C(=O)c2ccccc2C1=O)NCc1ccc(C(=O)O)cc1	36.6% (active)
COc1ccc(CCOC(=O)CNC(=O)c2ccc(Cl)cc2Cl)cc1	-0.14%
NS(=O)(=O)c1ccc(NC(=S)NNC(=O)c2cccs2)cc1	-0.11%
O=C1NCCn2nc3ccccc3c21	-3.31%
O=C1Nc2cc(C(=O)N3CCN(c4ccc(F)cc4)CC3)ccc2NC1CSCc1cccc(F)c1 (centres undefined)	134% (active)
CCOc1cc(/C=C(\C#N)c2nc(-c3cccs3)c(NC(C)=O)s2)ccc1O	111% (active)
CCC(c1nnnn1Cc1ccco1)N(CCc1ccccc1)Cc1cc2ccc(OC)cc2[nH]c1=O (centres undefined)	-2.34%
CN1/C(=C\C(=O)c2oc3ccccc3c2N)C(C)(C)c2ccccc21	2.22%

SMILES	inhibition
CN1C(=O)/C(=C/c2ccco2)SC1=Nc1cccc(C(=O)O)c1	-0.91%
Cc1cc(C)nc(N/N=C/c2ccc([N+](=O)[O-])o2)n1	-2.07%
Cc1sc2nc(CSCC(=O)Nc3c(Cl)cccc3Cl)[nH]c(=O)c2c1C	17.1%
Cc1ccc(C)c2[nH]c(=O)c(CCNC(=O)CC(C)C)cc12	51.6% (active)
C#CCOc1ccc(/C=C2/C(=O)NN(c3ccccc3)C2=O)cc1OC	0.28%
CCn1cc(C(=O)NC2CCCCCC2)c(=O)c2cc(S(=O)(=O)N3CCCCC3)ccc21	-2.73%
CC(=O)Oc1cccc(C(=O)Nc2ccccc2NC(=O)c2cccc(OC(C)=O)c2)c1	-1.86%
O=[N+]([O-])c1ccc(N2CCN(c3ccc(O)cc3)CC2)c(Cl)c1	1.48%
Cc1ccc2cc(/C=N/Nc3ccc(C(=O)O)cc3)c(Cl)nc2c1	24.6% (active)
O=C(CCc1ccccc1)Nc1ccnn1C1CCN(Cc2ccc(OCCO)cc2)CC1	-3.8%
COc1ccc(N2CCN(C(=O)/C(C#N)=C/c3ccccc3)CC2)cc1	19.5%
CCOC(=O)NC(=O)/C(C#N)=C\c1ccccc1	-1.78%
COc1ccc(S(=O)(=O)NCC2CCCN(C(=O)c3occc3C)C2)cc1 (centres undefined)	-4.48%
COC(=O)c1cc(S(=O)(=O)NCC2CCN(Cc3ccc(Cl)cc3)CC2)cn1C	-1.04%
Cc1ccc(N2NC(=O)/C(=C/C=C/c3ccco3)C2=O)cc1C	4.93%
O=C(O)c1ccc2c(c1)C(=O)N(c1ccc(/C=C/C(=O)c3ccccc3)cc1)C2=O	17.6%
CCOC(=O)c1c(NC(=S)Nc2ccccc2)sc2c1CCN(C)C2	53.5% (active)
Cc1c(C)c2ccc(OCC(=O)N3CCC(C(=O)O)CC3)c(C)c2oc1=O	-2.74%
O=C(COC(=O)c1cnccn1)Nc1cccc2ccccc12	-2.21%
Cc1ccc2c(c1)C(c1ccccc1)N(C(=O)c1ccc(S(=O)(=O)N3CCOCC3)cc1)CC(=O)N2 (centres undefined)	1.61%
CCc1ccnc(NS(=O)(=O)c2ccc3c(c2)OCCO3)c1	-1.71%
CCN1/C(=C\c2ccc3ccccc3[n+]2CC)Sc2cc(C)ccc21	68.7% (active)
